LASV entry inh: qHTS for Inhibitors of binding or entry into cells for Lassa Virus. Lassa virus pseudotype entry inhibition, cell reporter. actives 1.2% (n = 300,000). AID 540256, 2011. Potency, µM (doses to about 37.9 µM), for the others: top-dose activity change, negative = inhibition, usual class: inhibitors; calls by dose curve; tested in HEK293 cells; further: potency means the concentration at half of the fitted maximal effect; on the % scale 0 is the no-effect control and ±100 the full control effect; nearly all actives have a fitted effect of over 50% in size
Shiga inhibitor: A qHTS for Small Molecule Inhibitors of Shiga Toxin. Vero cells, Shiga toxin protein synthesis inhibition reporter. inhibition, % at 38.7 µM. actives 9.2% (n = 290,000). AID 2315, 2010; in the data active means inhibition mostly above about 28%, no sharp cut-off; inactive means mostly below about 43%; further: 0% is about no effect
CHX counter: Cycloheximide Counterscreen for Small Molecule Inhibitors of Shiga Toxin. cell reporter, cycloheximide protein synthesis inhibition counterscreen. max response, %. actives 12% (n = 300,000). AID 2314, 2010; in the data active means max response mostly above about 13%, no sharp cut-off; inactive means mostly below about 14%; further: read at 38.3 µM for the half of the compounds with a filed dose; 0% is about no effect
Marburg entry inh: qHTS for inhibitors of binding or entry into cells for Marburg Virus; Marburg virus pseudotyped entry inhibition, cell reporter; Potency, µM (titrated, usually from 37.8 µM), for inactives: top-dose activity change, negative = inhibition, actives largely listed as inhibitors; actives 1.8% (n = 300,000); calls by dose curve; tested in HEK293 cells; further: potency means the concentration at half of the fitted maximal effect; on the % scale 0 is the no-effect control and ±100 the full control effect
Numbers without * were called inactive; ? = inconclusive; / = not tested or not shown; + = active, no number; [ ] = remark or other dose. An excerpt weighted towards active compounds, which were near 12% of everything screened.

SMILES	LASV entry inh	Shiga inhibitor	CHX counter	Marburg entry inh
CC(=O)Nc1ccc(NC(=O)c2cc(-c3ccc(C)cc3O)n[nH]2)cc1	/	26.9	2.5	/
Cc1ccnc(NC(=O)c2ccc(N3C(=O)CCC3=O)cc2)c1	?	49.0*	44.7*	?
CCS(=O)(=O)N1CCN(c2nc(-c3ccccc3)cs2)CC1	-0.1%	30.0	18.4*	1.1%
C[C@H]1[C@H](N=[N+]=[N-])[C@H](O)CCO[C@@H]1c1ccccc1	/	/	/	13.1%[14.2 µM]
Cc1ccc(NS(=O)(=O)c2ccc(Br)s2)cc1S(=O)(=O)N1CCOCC1	0.2%	13.4	5.3	-22.7%
COc1cccc(NC(=O)C(=O)N/N=C(\C)CC(=O)Nc2ccc(NC(C)=O)cc2)c1	/	84.5*	32.1*	/
O=C(O)CCCC(=O)Nc1ccc(Br)cc1C(=O)O	-8.5%	4.1	-2.5	?
COc1ccc(-c2nc(N=Nc3ccc(O)cc3)n[nH]2)cc1	-2.3%	-8.1	34.7*	2.9%
Cc1cc(C)c(C#N)c(SCC(=O)Nc2ccccc2C#N)n1	-9.1%[46.1 µM]	/	/	/
Cc1cc(-c2nc(-c3ccncc3)no2)ccc1[N+](=O)[O-]	-16.2%	88.5*	32.8*	?
CCOC(=O)CNC(=O)CSc1nnc(NC(=O)c2ccc(C)cc2)s1	?	-12.5	-4.6	6.31µM*
Cc1cc(C)cc(N(CC(=O)NCc2ccco2)S(=O)(=O)c2c(C)noc2C)c1	/	26.6	-2.1	/
O=C(Cc1ccc(Cl)cc1)NNC(=S)NC(=O)c1cccs1	-7.3%	34.1*	8.9	-15.8%
Cc1ccc(N2CC(C(=O)Nc3ccc(S(=O)(=O)Nc4ncccn4)cc3)CC2=O)cc1C (centres undefined)	/	16.8	-5.9	-5.1%[46.1 µM]
COc1cccc(OCCNC(=O)c2ccc(C)cc2)c1	-5.1%[46.1 µM]	39.8*	26.7*	-24.9%[46.1 µM]
CCOC(=O)C1(Cc2cccc(OC)c2)CCCN(C(=O)CCN2CCCO2)C1 (centres undefined)	-6.9%[46.1 µM]	147.5*	56.7*	?
CCOc1ccc(NC(=O)C(C)Sc2nccn2C)cc1 (centres undefined)	/	9.3	16.9*	/
COc1ccc(NC(=O)c2cccc(Oc3ccccc3)c2)cn1	?	81.1*	33.1*	7.94µM*
CC(C)Oc1cccc(C(=O)NC(=S)Nc2cccnc2)c1	-24.9%	39.9	32.0*	-7.2%
N#C/C(=C\c1ccccc1[N+](=O)[O-])c1nc(C2CC2)cs1	0.6%	58.3*	56.8*	-4.1%
NC(=O)NCC(c1ccccc1)C1CCCCC1 (centres undefined)	/	5.5	0.6	/
O=C(O)c1cn(-c2ccc(F)c(F)c2)c2c(F)c(F)c(F)c(F)c2c1=O	-12.4%	-15.0	-2.1	-14.4%
CCOC(=O)CN1C(=O)[C@]2(OC[C@@H]3Cc4ccccc4[C@H]3C=C2C)c2ccccc21	/	/	/	-22.0%[14.2 µM]
O=C(O)c1cccn2c(=O)c3ccccc3nc12	0.0%	-11.4	-3.5	3.3%
CCS(=O)(=O)N1Cc2ccccc2CC1C(=O)N(C)CC(=O)Nc1ccc(F)c(F)c1F (centres undefined)	-18.8%	/	/	-28.8%
SMILES	LASV entry inh	Shiga inhibitor	CHX counter	Marburg entry inh
C=C(C)Cn1c(SCC(=O)Nc2cccc(Cl)c2)nc2sc3c(c2c1=O)CCCC3	12.0%[46.1 µM]	/	/	15.3%[46.1 µM]
O=C(CCc1nnc(-c2ccccc2)o1)NCC1CCN(C2CCCC2)CC1	/	-0.7	3.5	-18.8%[46.1 µM]
C/C(CC(=O)Nc1ccc(N(C)C)cc1)=N\NC(=O)c1ccc(C(C)(C)C)cc1	/	-10.8	5.9	/
c1ccc(CSc2snnc2-c2ccccc2)cc1	-4.3%	41.5*	44.2*	?
O=C1CCC(=O)N1c1ccc(-c2nc3ccccc3s2)cc1	29.5%[46.1 µM]	62.4*	34.6*	?
N#C/C(=C\c1ccc(N2CCCCC2)c([N+](=O)[O-])c1)c1nn(-c2ccccc2)c(N)c1C#N	-10.2%	-12.2	-2.4	?
O=C(COC(=O)c1ccccc1NC(=O)c1ccco1)NC1CCCCC1	-1.3%	11.0	0.6	2.0%[46.1 µM]
Cc1cc(C)cc(NC(=O)c2ccc3oc(=O)c(S(=O)(=O)c4ccc(F)cc4)cc3c2)c1	-9.2%[46.1 µM]	/	/	?
NC(=O)Nc1ccc2c(c1)OCCO2	12.8%	102.7*	51.7*	31.0%
CC1=C(C)CC(C(=O)NC2CCN(C(C)C)CC2)C(C(=O)O)C1 (centres undefined)	/	-9.4	-2.3	/
CCOC(=O)c1sc(=NC(=O)c2ccccc2Br)n(C)c1C	/	86.8*	29.7*	/
O=C(Nc1ccc2c(c1)OCCO2)c1ccc(Cl)cc1	/	41.6	28.1*	/
CCCCN(CCCC)CC1OCc2ccccc2CO1	?	-5.1	-1.4	?
COc1ccc(OCCNC(=O)c2ccccc2OCC(=O)Nc2ccc(NC(C)=O)cc2)cc1	?	18.0	24.3*	7.08µM*
Cc1cc(C(=O)C(C(c2ccccc2)N2CCOCC2)N2CCOCC2)ccc1Cl (centres undefined)	-2.4%[46.1 µM]	/	/	7.1%[46.1 µM]
COc1ccc(CNc2nc3ccccc3n2CCN2CCCCC2)cc1	-9.5%[46.1 µM]	-0.6	-3.5	?
COc1ccc2nc(-c3ccc(N(C)C)cc3)sc2c1	/	25.3*	31.6*	/
Brc1cccc(OCCCCn2cncn2)c1	/	14.4	9.3	/
CC(=O)c1cnc2cc(C)nn2c1C	-0.2%	-4.2	-1.8	-10.5%
COc1ccc(CN2CCCC(C(=O)c3ccccc3SC)C2)cc1O (centres undefined)	/	-16.6	-2.3	/
CSCCC(NS(=O)(=O)c1ccc(Cl)cc1)C(=O)OCC(=O)c1c(C)[nH]c2ccccc12 (centres undefined)	?	7.3	-3.6	11.6µM*
COc1ccc(CC(=O)Nc2nc(C(C)(C)C)cs2)cc1	4.47µM*	22.5	10.0	?
COc1ccc(C(=O)O/N=C(\N)c2ccc(Br)cc2)cc1	?	82.5*	61.6*	?
CC1(c2ccc3noc(-c4ccc(F)cc4)c3c2)OCCO1	-12.8%	72.4	18.5*	-0.2%
O=C(NCCc1ccccc1)c1ccc(Cn2c(SCc3ccccc3)nc3cccnc32)cc1	2.7%[46.1 µM]	/	/	/
SMILES	LASV entry inh	Shiga inhibitor	CHX counter	Marburg entry inh
COc1ccc(C2SCCN2C(=S)Nc2cccc(Cl)c2)cc1 (centres undefined)	?	12.1	6.9	-33.0%
Cc1cc(C)c(C#N)c(SCC(=O)Nc2ccccc2C(N)=O)n1	?	51.4*	23.3*	-38.5%
CNc1ccc(Br)cc(C(=O)/C=C/c2ccc(OC)cc2)c1=O	-14.9%	+	20.8*	-16.8%
CN(C)c1cccc(C(=O)N2CCCC(CCC(=O)NCc3ccccc3F)C2)c1 (centres undefined)	-21.3%[46.1 µM]	15.6	30.5*	-25.1%[46.1 µM]
CCCCN(C(=O)CCC(=O)O)[C@H]1CC(=O)N(c2ccc(OCCC)cc2)C1=O	/	/	/	3.9%
CCOC(=O)C(=O)Nc1ccccc1C(N)=O	6.9%	-2.2	-2.2	-4.8%[46.1 µM]
CC1CN(C(=O)CCC(=O)Nc2cc(F)ccc2F)c2ccccc2S1 (centres undefined)	-3.0%[46.1 µM]	/	/	/
N#C/C(=C(/O)CN1CCCCC1)c1nc(-c2ccc(Cl)cc2)cs1	13.8%	50.1*	18.3*	2.1%
COc1ccc(C(=O)COC(=O)[C@H](C)Nc2ccc(C(F)(F)F)cc2[N+](=O)[O-])cc1	7.1%	-0.1	-0.2	?
O=C(NC12CC3CC(CC(C3)C1)C2)c1cccnc1	14.8%	-1.7	-1.5	-1.5%
Cc1ccc2onc(CC(=O)N3CCN(c4ccc(F)cc4)CC3)c2c1	-25.1%[46.1 µM]	/	/	/

Screens: PubChem BioAssay, National Center for Advancing Translational Sciences (NCATS)
